Gal4-VP16 FLuc: VP16 counterscreen qHTS for inhibitors of ROR gamma transcriptional activity; Drosophila S2 Gal4-VP16 UAS-luciferase, luminescence, 20 h; Potency, µM (doses to about 53.6 µM), without a hit: at the highest dose activity, negative = inhibition, usual class: inhibitors; 310,000 compounds, 3.5% hits; AID 2546, 2010;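 note: Gal4-VP16 expression switched on by copper sulfate through the metallothionein promoter; % is set by controls: 0 for no effect and ±100 for the full control effect; nearly all actives have a fitted effect of over 50% in size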
KB-3-1 tox: qHTS assay for MDR1-selective chemotherapeutics: Primary screen using the parental adenocarcinoma cell KB-3-1; 400,000 compounds, 1.4% hits; KB-3-1 viability, CellTiter-Glo ATP luminescence, 72 h; Potency, µM (top dose mostly 46.1 µM), hits mostly cytotoxic; note: % is set by controls: 0 for no effect and ±100 for the full control effect; nearly all actives have a fitted effect of over 60% in size
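Luminescent ATP read-out (CellTiter-Glo) measures survival of drug-naive KB-3-1 cells after 72 h compound exposure at 37 °C. Titration series was screened from lowest to highest concentration, with DMSO vehicle plates as background controls.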
MCF10A rerep: A quantitative high throughput screen for small molecules that induce DNA re-replication in MCF 10a normal breast cells; MCF 10A DNA re-replication, Hoechst nuclear intensity, 48 h; 350,000 compounds, 2.9% hits; Potency, µM (highest dose often 46.1 µM), without a hit: top-dose activity, positive = re-replication, most hits filed as activators; note: % of control where 0% means no effect; nearly all actives have a fitted effect of over 50% in size
SW480 rereplic: A quantitative high throughput screen for small molecules that induce DNA re-replication in SW480 colon adenocarcinoma cells; SW480 DNA re-replication, Hoechst DNA content imaging, 48 h; Potency, µM (top dose mostly 46.1 µM), for the others: top-dose re-replication activation, actives largely listed as activators; 340,000 compounds, 1.8% hits; AID 624297, 2012; note: % of control where 0% means no effect; nearly all actives have a fitted effect of over 55% in size
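250 cells/well; 23 nL cpd via pin tool; 48 hr, 37 C, 5% CO2; Hoechst 40 min; imager read of total nuclear intensity, ex 405/em 500-530 nm.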
KB-V1 MDR tox: qHTS assay for MDR1-selective chemotherapeutics: Primary screen using the drug-selected MDR subline cells KB-V1; Potency, µM (highest dose often 46.1 µM), usual class: cytotoxic; AID 1347076, 2019; KB-V1 MDR cells viability, CellTiter-Glo, 72 h; 400,000 compounds, 3.4% hits; note: % is set by controls: 0 for no effect and ±100 for the full control effect; nearly all actives have a fitted effect of over 60% in size
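Cytotoxicity via CellTiter-Glo luminescence after 72 h compound exposure at 37 degrees C. Cells: drug-selected KB-V1 line, DMEM phenol-red free plus 10% FBS. Compounds tested at multiple concentrations; normalized data fitted to concentration-effect curves.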
RORgamma inh: qHTS for inhibitors of ROR gamma transcriptional activity; Nuclear receptor ROR-gamma (Mus musculus), P51450; Drosophila S2 Gal4-RORgamma UAS-luciferase reporter, 20 h; Potency, µM (series often up to 53.6 µM), without a hit: at the top dose activity change, negative = inhibition, usual class: inhibitors; 310,000 compounds, 5.4% hits; AID 2551, 2010; note: % is set by controls: 0 for no effect and ±100 for the full control effect; nearly all actives have a fitted effect of over 60% in size
Target sequence (P51450 whole entry, looked up, the tested form may be a part): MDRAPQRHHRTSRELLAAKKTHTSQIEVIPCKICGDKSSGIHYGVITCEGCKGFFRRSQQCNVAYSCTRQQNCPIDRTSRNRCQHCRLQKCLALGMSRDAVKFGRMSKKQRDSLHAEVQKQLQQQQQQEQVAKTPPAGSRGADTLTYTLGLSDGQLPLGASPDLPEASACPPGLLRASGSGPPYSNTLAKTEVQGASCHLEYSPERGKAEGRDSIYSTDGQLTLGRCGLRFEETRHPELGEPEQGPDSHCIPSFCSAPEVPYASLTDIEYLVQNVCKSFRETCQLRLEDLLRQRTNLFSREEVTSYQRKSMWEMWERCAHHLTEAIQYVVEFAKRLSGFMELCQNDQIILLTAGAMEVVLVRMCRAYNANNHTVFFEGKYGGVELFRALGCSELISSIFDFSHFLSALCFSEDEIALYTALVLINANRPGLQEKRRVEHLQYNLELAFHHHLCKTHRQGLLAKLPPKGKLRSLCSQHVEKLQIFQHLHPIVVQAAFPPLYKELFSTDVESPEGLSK
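Luciferase reporter read in Schneider cells carrying Gal4-RORγ (mouse) and UAS-Photinus luciferase; cells given compound 1 h before 700 uM copper sulfate induction, then incubated 20 h at ambient temperature.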
* hit, by the source's call; i = inactive; ? = inconclusive; . = no result given; [ ] = dose if it differs, or a comment. The list is not random: actives were taken first. Their share in the collection is about 10%. Calls come from the whole dose curve; as a rule, active = well fitted curve in the direction sought with a large enough effect; inconclusive = small, poorly fitted or top-dose-only effect, or another doubt; inactive = no such curve, though single readings can be large; an effect the other way counts as inactive or inconclusive. Potency is the fitted concentration of half-maximal effect.

SMILES | Gal4-VP16 FLuc | KB-3-1 tox | MCF10A rerep | SW480 rereplic | KB-V1 MDR tox | RORgamma inh
Cc1ncc2c(n1)NC(=O)NC2 | . | i | -28.8% | -13.4% | ? | .
COc1ccc(-c2cn3cc(C)ccc3n2)cc1F | 3.98µM* | i | 23.8% | ? | ? | 2µM*
CCN(CC(=O)Nc1ccc2c(c1)OCCO2)C(=O)C1CC(=O)N(c2ccc(OC)cc2OC)C1 (stereo not given) | . | i | 0.2% | -6.6% | ? | .
O=C(N/N=C/c1ccc(Br)o1)c1ccc2c(c1)OCCO2 | ? | i | 3.4% | -0.3% | ? | 11.2µM*
CC(C)Oc1cccc(-c2cc(C(=O)NC(=S)N(C)c3ccccc3C(=O)O)c3ccccc3n2)c1 | ? | i | ? | -3.1% | i | 11.2µM*
COc1ccc(Cn2c(C(=O)O)c(CNCc3ccco3)c3ccc(OC)cc32)cc1 | . | i | . | . | i | .
Cc1ccc(C(=O)O/N=C\c2ccc(N3CCCCC3)c([N+](=O)[O-])c2)cc1 | -12.3% | ? | 9.4% | -1.1% | 7.31µM* | ?
COC(=O)/C=C1\N/C(=N\c2nc(C)cc(C)n2)N(c2ccc(C)c(C)c2)C1=O | ? | i | 17.5% | 11.3% | i | 11.2µM*
COc1cc(/C(C)=N/N2CCN(c3ccccc3OC)CC2)ccc1O | 13.7% | i | 3.66µM* | -32.7% | i | -10.2%
COc1ccccc1NC(=O)Nc1nnc(C(C)C)s1 | -10.1% | i | -5.8% | -3.9% | i | 22.6%
O=C(NC1CCCC1)c1cnn(-c2ccc(F)cc2F)c1C1CCNCC1 | . | i | . | . | ? | .
COc1ccc(OC)c(NS(=O)(=O)c2ccc3c(c2)CCCN3C(=O)C2CCC2)c1 | . | i | . | . | ? | .
CC1=Nc2cc(C(=O)NCCCOC(C)C)ccc2Sc2ccc(C)cc21 | -6.9% | 2.91µM* | 9.2µM* | 6.51µM* | 4.11µM* | 2.7%
COc1ccc(-n2c(=S)[nH]c3cc(C(=O)NCc4cccnc4)ccc3c2=O)c(OC)c1 | -15.3% | i | 4.2% | -9.5% | i | -20.9%
CCOC(=O)CCc1c(C)nc2cc(-c3cc(OC)cc(OC)c3)[nH]n2c1=O | . | i | . | . | i | .
Cc1ccccc1Br | 2.2% | . | . | . | . | -2.3%
Cc1cccn2c(=O)c3cc(C#N)c(=O)n(-c4nnc(SCc5ccccc5F)s4)c3nc12 | . | i | . | . | i | .
NCCCCc1ccc2ccc3cccc4ccc1c2c34 | . | i | ? | 27.4% | i | .
COc1ccc(N2CCn3c2nc2c3c(=O)n(CCc3ccccc3)c(=O)n2C)c(OC)c1 | -1.5% | . | . | . | . | 7.3%
O=C(NC[C@@H]1CCCCN1)c1cc(OCC(F)(F)F)ccc1OCC(F)(F)F | -0.2%[17 µM] | . | . | . | . | -12.9%[16.9 µM]
Cc1cc(C(=O)C(=O)N(C)C)c(C)n1-c1ccc([N+](=O)[O-])cc1 | 3.2% | i | -4.0% | -10.2% | i | 19.8%
CC(C)n1c2ccccc2c2cc([N+](=O)[O-])ccc21 | -17.5% | i | ? | -1.7% | ? | -7.5%
O=C(C[n+]1ccc(/C=C/c2ccccc2)cc1)c1ccc2c(c1)OCCO2 | -0.3% | 11.6µM* | 14.7% | ? | ? | 32.5%
CC(=O)NC(=Cc1ccccc1)C(=O)N1CCCC1C(=O)O (stereo not given) | . | i | . | . | i | .
Cc1ccc(-n2nc3ccc(N)cc3n2)cc1C | ? | i | 16.4µM* | 16.4µM* | i | 6.7%[1.91 µM]
SMILES | Gal4-VP16 FLuc | KB-3-1 tox | MCF10A rerep | SW480 rereplic | KB-V1 MDR tox | RORgamma inh
S=c1[nH]nc(-c2ccco2)n1-c1ccccc1Cl | 17.8µM* | i | -4.1% | -1.2% | i | 6.31µM*
COc1cccc(/C=N/Nc2nc3ccccc3n3cnnc23)c1 | -6.2% | i | 9.9% | -7.0% | i | 19.8%
CC(C)CO/N=C1/[C@H]2O[C@@H]2[C@@H](O)[C@H]2[C@H]1CCn1c(=O)n(C)c(=O)n12 | 3.6%[10 µM] | . | . | . | . | -11.7%[10 µM]
O=C(Nc1nccs1)NC1CCCCC1 | 17.4% | i | 0.7% | -9.4% | i | 8.6%
CN1CCN(c2ncc3ncc(=O)n(C4CC4)c3n2)CC1 | -23.2% | . | . | . | . | 11.7%
COc1ccc(CNc2ncnc3sccc23)cc1OC | 11.2µM* | ? | 11.4% | 5.1% | 16.4µM* | ?
CCOc1cc(C#N)c(NC(=O)c2ccco2)cc1OCC | 4.6% | 6.51µM* | ? | 9.2µM* | ? | 10.7%
COC(=O)C1=CN(c2ccc(OC)cc2OC)C(N)=C(C#N)C1c1cccc([N+](=O)[O-])c1 (stereo not given) | . | 2.06µM* | . | . | 2.31µM* | .
COc1ccc(-c2nnc(NC(=O)C3=COCCO3)o2)cc1 | 2.82µM* | i | -6.0% | -8.5% | i | 3.55µM*
CCc1ccc(C2CC(=O)N(c3cccc(C(F)(F)F)c3)C3=C2C(=O)OC3)cc1 (stereo not given) | . | i | . | . | i | .
COCC(C)N1C(=O)Cc2c1nc(N)c1c(N)nc(N3CCN(c4ccccc4F)CC3)c(C#N)c21 (stereo not given) | 2.8% | ? | 11.6µM* | ? | ? | -23.0%
CN(CCO)C1=NS(=O)(=O)c2cc([N+](=O)[O-])ccc21 | -13.6% | i | ? | ? | i | 34.9%
O=C(N/N=C/C=C/c1cccc([N+](=O)[O-])c1)c1ccncc1 | ? | i | 0.9% | 7.5% | i | 7.08µM*
COc1cc(CCC(=O)Nc2ncc(C)s2)cc(OC)c1OC | -10.2% | i | -5.0% | -13.4% | i | 35.3%
CCOc1ccccc1NC(=O)Cn1nnc(C(=O)NCc2ccco2)c1N | -4.3% | 0.0103µM* | 0.126µM* | ? | 0.259µM* | 34.3%
O=C(Nc1ccc2nc(SCc3ccc(Cl)cc3)sc2c1)c1ccccc1C(=O)N1CCOCC1 | -1.4% | i | 6.51µM* | 3.4% | i | 0.9%
O=C(C1CCCN(c2ncnc3c2nc2n3CCCCC2)C1)N1CCN(c2ccccc2)CC1 (stereo not given) | -13.3% | i | -9.6% | 1.7% | ? | 18.1%
O=C(c1sc2ccccc2c1Cl)N(Cc1ccccc1Cl)C1CCS(=O)(=O)C1 (stereo not given) | 5.9% | ? | 23.0% | -2.4% | 8.2µM* | 3.0%

Screening data: PubChem BioAssay, National Center for Advancing Translational Sciences (NCATS)
